From PubChem BioAssay
Anesthetic bind – qHTS Assay for Identification of Novel General Anesthetics | apoferritin/1-aminoanthracene competitive binding, fluorescence | Ferritin light chain (Equus caballus), P02791 | AID 485281, 2010 | actives 0.074% (n = 350,000) | Potency, µM (titrated, usually from 77.5 µM), actives largely listed as inhibitors; note: nearly all actives have a fitted effect of over 20% in size
Target sequence (P02791 2-175 limits assumed): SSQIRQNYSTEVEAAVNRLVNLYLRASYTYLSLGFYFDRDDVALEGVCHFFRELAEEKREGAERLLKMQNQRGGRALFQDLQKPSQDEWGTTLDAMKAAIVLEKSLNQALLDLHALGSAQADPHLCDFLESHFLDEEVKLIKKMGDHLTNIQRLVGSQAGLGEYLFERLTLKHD
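Probe: 1-aminoanthracene (50% saturated, PBS). Protein: horse-spleen apoferritin, 10 uM. Incubation: 10 min, room temperature. Detection: 380 nm excitation, 535 nm emission. Analysis: normalized response, four-parameter Hill.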
GoLoco inh red – qHTS Assay for Inhibitors of RGS12 GoLoco Motif Activity (Red Fluorophore); Guanine nucleotide-binding protein G(i) subunit alpha-1 (Homo sapiens), P63096; Gai1:RGS12 GoLoco peptide FP, rhodamine, 10 min; Potency, µM (series often up to 61.6 µM), most hits filed as inhibitors; actives 0.44% (n = 230,000); AID 880, 2007; active = well fitted inhibition curve with a large enough effect, not every such curve was filed as active; inactive = no such curve, though single readings can be large or run the other way; note: nearly all actives have a fitted effect of over 30% in size
Target sequence (P63096 whole entry, looked up): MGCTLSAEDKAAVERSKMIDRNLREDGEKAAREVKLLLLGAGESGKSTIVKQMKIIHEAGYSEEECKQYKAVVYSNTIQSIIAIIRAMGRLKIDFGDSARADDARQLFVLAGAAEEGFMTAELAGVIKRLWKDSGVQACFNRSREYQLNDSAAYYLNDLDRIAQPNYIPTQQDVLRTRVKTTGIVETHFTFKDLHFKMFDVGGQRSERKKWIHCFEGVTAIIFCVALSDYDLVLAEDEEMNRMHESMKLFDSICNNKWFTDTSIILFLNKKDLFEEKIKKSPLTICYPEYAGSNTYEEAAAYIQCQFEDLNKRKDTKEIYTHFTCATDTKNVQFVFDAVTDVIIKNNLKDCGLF
BRCA1 expr up – qHTS Assay to Identify Small Molecule Activators of BRCA1 Expression; MCF7-BRCA1-FFLuc reporter, luminescence, 48 h; response scale: scaled: vehicle 0%, 10 µM genistein 100%; AID 624202, 2012; Potency, µM (doses to about 46.1 µM), most hits filed as activators; actives 1.1% (n = 380,000); note: nearly all actives have a fitted effect of over 80% in size
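Luminescence from a BRCA1-driven firefly luciferase in MCF7 cells was the read-out, taken 15 min after substrate addition following 48 h compound exposure at 37 °C. Data were normalized to a 10 microM genistein control and DMSO vehicle.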
ERG Ets-DNA blk – qHTS for Small Molecule Inhibitors of the ERG Ets/DNA interaction | fluorescence polarization, His-ERG Ets domain / labelled DNA | Potency, µM (top dose mostly 76.9 µM), hits mostly inhibitors | actives 0.028% (n = 370,000) | AID 624246, 2012; active = well fitted inhibition curve with a large enough effect in the polarisation, with a control signal flat; inconclusive = small, poorly fitted or top-dose-only effect, or effect the other way, or a change in a side signal; inactive = no such curve, though single readings can be large or run the other way; the % refers to the polarisation;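 note: polarization taken with two DNA probes labelled with fluorescein and Texas red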
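His-tagged ERG Ets domain (1 uM in the protein solution; 300mM KCl, 50mM Tris-HCl, 1mM EDTA, 1mM DTT, pH 7.5) received compound, then a probe mix of 5 nM fluorescein-DNA and 100nM Texas-615-DNA. Fluorescence polarization was read for both dyes.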
Of the large screens only hits and unclear results are named; the others gave an inactive call. An excerpt weighted towards active compounds, which were near 1.2% of everything screened. Unless noted, calls come from the whole dose curve; as a rule, active = well fitted curve in the direction sought with a large enough effect; inconclusive = small, poorly fitted or top-dose-only effect, or another doubt; inactive = no such curve, though single readings can be large; an effect the other way counts as inactive or inconclusive.

Cc1ccc(CCCOC(=O)C[N+]2(C)CCOCC2)cc1	GoLoco inh red 10µM
CCCC(=O)NCCc1c(I)[nH]c2ccc(OC)cc12	none (no result: BRCA1 expr up, ERG Ets-DNA blk)
Cc1cc(N2CCCCC2)nc(SCC(=O)c2ccccc2)n1	Anesthetic bind inconclusive, BRCA1 expr up 10µM
COC(=O)c1ccc(OCC(=O)NC2CCCCCC2)cc1	Anesthetic bind inconclusive (no result: GoLoco inh red)
O=C(Cc1ccccc1)NCCC1=CCCCC1	none
O=C(CN1CCOCC1)OCCCc1ccccc1	none
O=[N+]([O-])c1ccc(/C=C/c2ccnc3ccccc23)c([N+](=O)[O-])c1	none (no result: Anesthetic bind, GoLoco inh red, ERG Ets-DNA blk)
COc1ccc(C(=O)NCCn2ccc3ccccc32)cc1	BRCA1 expr up inconclusive
Cc1ccc(Cl)cc1N1CCN(C(=O)CCSCc2ccccc2F)CC1	none (no result: GoLoco inh red, BRCA1 expr up)
Cc1ccc(OCCOc2ccc(Br)cc2)c([N+](=O)[O-])n1	BRCA1 expr up 3.2µM
CC1(C)CC(=O)c2cc(C(=O)Nc3ccccc3)c(=O)[nH]c2C1	none (no result: Anesthetic bind, GoLoco inh red, ERG Ets-DNA blk)
Cc1c(C)c(C)c(/C=C/c2ccnc3ccccc23)c(C)c1C	none (no result: Anesthetic bind, GoLoco inh red, ERG Ets-DNA blk)
Brc1ccc(C=C2C=c3ccccc3=C2)cc1	none (no result: Anesthetic bind, GoLoco inh red, ERG Ets-DNA blk)
Cc1ccc(O)c(NC(=S)NC(=O)CC(C)C)c1	BRCA1 expr up 13µM
COc1ccc2nc(NC(=O)C3CCN(C(=O)c4ccco4)CC3)sc2c1	BRCA1 expr up 13µM (no result: GoLoco inh red)
O=C(CSc1ccc(F)cc1)NC1CCCCC1	BRCA1 expr up 11.2µM
NC(=O)C1CCN(c2nc(-c3cc4ccccc4o3)cs2)CC1	BRCA1 expr up 11µM (no result: Anesthetic bind, GoLoco inh red, ERG Ets-DNA blk)
CCN(C(=O)C(=O)c1c(C)[nH]c2ccccc12)c1ccccc1	none (no result: Anesthetic bind, GoLoco inh red, ERG Ets-DNA blk)
C[N+]1(CC(=O)c2ccc3c(c2)CCCC3)CCOCC1	none (no result: Anesthetic bind, GoLoco inh red, ERG Ets-DNA blk)
CC(=O)c1sc(N/N=C\c2ccc(Br)cc2)nc1C	BRCA1 expr up 3.5µM
CCN1CCN(c2ccc(NC(=O)c3ccccc3F)cc2Cl)CC1	BRCA1 expr up 7.08µM
CN(Cc1ccccc1)/[N+]([O-])=N/Oc1ccc([N+](=O)[O-])cc1[N+](=O)[O-]	none (no result: Anesthetic bind, GoLoco inh red, ERG Ets-DNA blk)
CCCNC(=O)c1cccc(Br)c1	none
CCC(Sc1ncccc1C(=O)Oc1ccccc1Cl)C(=O)Nc1ccccc1OC (stereo not given)	none (no result: GoLoco inh red, BRCA1 expr up)
COc1ccc(Cc2nc3ccc(C(=O)N4CCCCC4CCO)cc3o2)cc1 (stereo not given)	none (no result: GoLoco inh red)
COc1cc(OC)c(/C=C/c2nccc3ccccc23)c(OC)c1	none (no result: Anesthetic bind, GoLoco inh red, ERG Ets-DNA blk)
COc1ccc(CC(=O)c2ccc(O)cc2O)cc1	BRCA1 expr up inconclusive
S=C(c1ccc(-c2ccc(Cl)cc2Cl)o1)N1CCCCC1	BRCA1 expr up 7.94µM
O=C(CCCc1ccccc1)NCCC1=CCCCC1	Anesthetic bind inconclusive, BRCA1 expr up 3.2µM
Cc1cc(C(=O)CSc2ccc3c(c2)OCCO3)c(C)n1C1CC1	BRCA1 expr up 11.2µM
CCc1ccc(C(=O)Cc2cc3cccc(OC)c3oc2=O)cc1	BRCA1 expr up 11µM (no result: GoLoco inh red)
CC(C)C(=O)Nc1nc2ccc(S(C)(=O)=O)cc2s1	BRCA1 expr up 11µM
O=C(CSc1ncccc1C(=O)Oc1ccccc1Cl)Nc1ccccc1Cl	BRCA1 expr up 11.2µM (no result: GoLoco inh red)
O=C(CSc1nnc(-c2cccnc2)o1)Nc1cccc(F)c1	BRCA1 expr up 10µM (no result: Anesthetic bind, GoLoco inh red)
COc1ccccc1NC(=O)Nc1nc2ccc(S(N)(=O)=O)cc2s1	BRCA1 expr up 4µM (no result: GoLoco inh red)
COc1ccc(C(=O)N=c2nc(-c3ccccc3)n(-c3ccccc3)s2)cc1	none (no result: Anesthetic bind, GoLoco inh red, ERG Ets-DNA blk)
CCOC(=O)c1ccc(NC(=O)c2ccccc2)cc1	BRCA1 expr up 2.8µM (no result: ERG Ets-DNA blk)
O=C(OCc1cc(=O)n2ccsc2n1)c1ccc(O)cc1O	BRCA1 expr up 11.2µM (no result: Anesthetic bind, GoLoco inh red)
O=C(O)CCC(=O)Nc1ccccc1C(=O)NCCc1ccccc1	BRCA1 expr up 8.9µM
CCOc1ccc(N(C(=O)OC(C)(C)C)C(=O)c2ccc(O[Si](C)(C)C(C)(C)C)cc2)c(I)c1	none (no result: GoLoco inh red, BRCA1 expr up, ERG Ets-DNA blk)
CC1CCC(NC(=S)NCCN(C)C)CC1 (stereo not given)	none
Cc1ccc2c(c1)COc1c3ccc(C(=O)N4CCOCC4)cc3nn1-2	BRCA1 expr up 4.5µM
COC(=O)c1sc(NC(=O)c2oc3ccccc3c2C)nc1C	BRCA1 expr up 7.08µM
O=C(COc1ccccc1C(=O)Nc1ccccc1)Nc1ccccc1Cl	none (no result: Anesthetic bind, GoLoco inh red, ERG Ets-DNA blk)
Cc1ccc(S(=O)(=O)N2CCN(c3nc(-n4cncn4)nc4ccccc34)CC2)cc1	none (no result: Anesthetic bind, GoLoco inh red, ERG Ets-DNA blk)
O=C(NCCCNC(=O)c1ccco1)c1ccc(Cl)cc1	none (no result: GoLoco inh red)
